The campaign covered roughly 310,000 compounds. About 14,000 (4.5%) showed an effect of 50% or more. The effect is printed as a negative number. This excerpt belongs to a sample that is enriched for strong results.
Each compound was assayed against human ether-à-go-go-related gene (hERG) potassium channel (human, UniProt Q12809) (assay: primary screen, population patch clamp on CHO cells stably expressing hERG; higher = less effect of the substance).
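Note: peak tail current of the secondary pulse compared with the same well before compound.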

Sequence of human ether-à-go-go-related gene (hERG) potassium channel (Q12809 whole entry, looked up): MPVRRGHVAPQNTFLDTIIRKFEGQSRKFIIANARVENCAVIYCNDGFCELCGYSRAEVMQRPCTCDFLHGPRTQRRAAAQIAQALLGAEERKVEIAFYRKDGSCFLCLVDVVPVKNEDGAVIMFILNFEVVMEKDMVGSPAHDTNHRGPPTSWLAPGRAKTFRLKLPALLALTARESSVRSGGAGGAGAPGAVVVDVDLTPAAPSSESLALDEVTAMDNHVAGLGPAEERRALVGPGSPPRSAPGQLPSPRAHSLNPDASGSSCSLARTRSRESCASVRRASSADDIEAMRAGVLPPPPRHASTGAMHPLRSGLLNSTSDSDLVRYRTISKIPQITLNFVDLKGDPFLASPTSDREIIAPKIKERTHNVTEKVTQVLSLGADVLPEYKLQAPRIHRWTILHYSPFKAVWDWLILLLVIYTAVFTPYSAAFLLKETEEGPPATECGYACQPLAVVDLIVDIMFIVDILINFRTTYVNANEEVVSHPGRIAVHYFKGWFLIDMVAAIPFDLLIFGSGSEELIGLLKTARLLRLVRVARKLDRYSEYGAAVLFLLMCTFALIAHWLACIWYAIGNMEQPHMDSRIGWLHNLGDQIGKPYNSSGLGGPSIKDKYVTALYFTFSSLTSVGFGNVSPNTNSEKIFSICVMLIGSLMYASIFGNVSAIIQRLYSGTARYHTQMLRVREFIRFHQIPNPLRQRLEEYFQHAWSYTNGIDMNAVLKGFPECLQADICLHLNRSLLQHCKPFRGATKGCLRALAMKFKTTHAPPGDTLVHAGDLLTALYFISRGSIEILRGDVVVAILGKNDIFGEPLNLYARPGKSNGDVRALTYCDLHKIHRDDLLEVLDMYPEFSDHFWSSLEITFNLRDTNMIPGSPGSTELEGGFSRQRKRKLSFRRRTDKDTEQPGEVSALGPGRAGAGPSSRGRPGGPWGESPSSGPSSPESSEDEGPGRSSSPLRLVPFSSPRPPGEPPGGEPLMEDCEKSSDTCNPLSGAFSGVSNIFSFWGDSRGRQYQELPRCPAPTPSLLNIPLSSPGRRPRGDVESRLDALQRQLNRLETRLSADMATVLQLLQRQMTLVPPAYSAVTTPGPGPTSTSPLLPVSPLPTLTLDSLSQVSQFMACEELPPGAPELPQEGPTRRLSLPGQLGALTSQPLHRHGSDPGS

Structure (SMILES)	hERG current change (%, negative = inhibition) at 10uM [%]
Cl.OCCNCc1cc(Br)ccc1OCc1ccccc1	-55.7
On1c(-c2ccc(Cl)cc2)nc2ccccc21	13.9
Cc1ccc(OCC(=O)N2N=C(C(F)(F)F)CC2(O)C(C)(C)C)cc1C (stereo not drawn)	-15.9
CCOC(C(=O)OCCCN(CC)CC)(c1ccccc1)c1ccccc1.Cl	-11.5
COc1ccc(N(CC(=O)Nc2cccc(SC)c2)S(C)(=O)=O)cc1	-12.5
CCCc1ccc2oc(C(=O)N3CCC(COC)C3)c(C)c2c1 (stereo not drawn)	-38.4
COc1ccccc1NS(=O)(=O)c1cccc(C(=O)NC2CCN(Cc3ccccc3)CC2)c1	-56
O=[N+]([O-])c1ccc(-c2nc(=S)c3c(o2)CCCC3)cc1	-6.53
Cc1ccc(OCC(=O)N2CCN(C(=O)Cc3ccccc3)CC2)cc1	-38.4
O=C(NCc1ccc(Cl)cc1)C1CCCN(c2cnccn2)C1 (stereo not drawn)	-66.5
O=C(Nc1ccccc1C(=O)Nc1ccccc1C(=O)O)c1ccccc1	20.5
COC(=O)c1nnn(-c2nonc2N)c1CSCCO	14.6
NS(=O)(=O)c1ccc(NC(=O)CN2CCN(S(=O)(=O)c3ccc(F)cc3)CC2)cc1	7.15
Cc1ccc(NC(=O)CN(C)C(=O)c2nn(C)c(=O)c3ccccc23)cc1	-35.7
O=c1c2ccccc2nc(SCc2nnc(-c3ccccc3Br)o2)n1-c1ccccc1	-1.38
CCOc1ccccc1N(CC(=O)NC(C)(C)C)C(=O)CCC(=O)Nc1nccs1	-4.92
CC1CCN(S(=O)(=O)c2ccc3ncn(CC(=O)N(C)Cc4ccccc4)c(=O)c3c2)CC1	-61.7
O=C(C1CC(=O)N(c2ccccc2)C1)N1CCN(c2ccccc2)CC1 (stereo not drawn)	-29
COc1ccc(CNC(=O)CC2C(=O)NCCN2C2Cc3ccccc3C2)cc1 (stereo not drawn)	-28.5
O=C(Cc1ccccc1)N1CCN(Cc2ccc([N+](=O)[O-])cc2)CC1	-63.4
NNC(=O)c1sccc1OCc1ccc(Cl)cc1Cl	-18.5
Cc1nc(SCC(=O)Nc2ccc(CN3CCCC3)cc2)c2c(C)c(C)sc2n1	-35.3
CC1CCC(NC(=O)CN2CCC(n3nnc4cc(F)ccc43)CC2)CC1 (stereo not drawn)	-58.4

Structure (SMILES)	hERG current change (%, negative = inhibition) at 10uM [%]
CCCCCOc1ccc(NC(=O)C(=O)NCC2CCCN2CC)cc1 (stereo not drawn)	-77.9
O=C(NCc1ccccc1)c1cccn(Cc2ccccc2)c1=O	-29.3
O=C(NCc1ccco1)c1cccn2c(=O)c3sccc3nc12	-68.4
O=C(CSc1nnc(NC(=O)C2CC(=O)N(c3ccccc3)C2)s1)NCc1ccco1 (stereo not drawn)	16.9
C=CCn1cnc2c(oc3ccccc32)c1=O	4.04
CCCCC(CC)CNC(=O)C1CCCN(S(=O)(=O)c2cnc[nH]2)C1 (stereo not drawn)	3.45
COc1ccc(/C=N/NC(=O)c2cccc(NC(=O)c3ccccc3Cl)c2)cc1OC	-3.89
CCn1c(COc2ccc(=O)n(-c3ccccc3)n2)nnc1SCc1cccc(OC)c1	-39.1
CCOC(C[n+]1c(-c2ccccc2)cc(C)cc1-c1ccccc1)OCC.[O-][Cl+3]([O-])([O-])[O-]	3.9
COc1ccc(S(=O)(=O)N2CCc3ccccc32)cc1C(=O)N1CCN(C=O)CC1	-2.51
Cc1occc1C(=O)NNS(=O)(=O)c1ccc(Cl)cc1	7.64
O=C(O)c1cc(-n2[nH]c(=O)c3ccccc3c2=O)ccc1Cl	21.3
COc1ccccc1-c1nnc(NC(=O)c2ccc(S(=O)(=O)N3CCCC3)cc2)o1	-17.3
Cc1nnc(SCc2ccc(Cl)cc2)nc1/C=C/N(C)C	-72.6
Cc1cccc(C)c1NC(=O)CCc1nnc2ccc(N3CCCC3)nn12	10.3
COc1ccccc1NC(=O)c1sc2nc(-c3ccco3)ccc2c1N	1.24
CCn1c(=O)c(C(=O)CN2CC(C)OC(C)C2)c(N)n(Cc2ccccc2)c1=O (stereo not drawn)	-32.6
COc1ccccc1C(=O)COC(=O)CSC(C)C(=O)Nc1cc(C)on1 (stereo not drawn)	-13.7
CCCCCC(=O)Nc1ccc2oc(-c3cccnc3)nc2c1	-6.74
CN1CCN(c2ccccc2NC(=O)c2ccc(Br)o2)CC1	-67.9
O=C(CSC1=NCCS1)NC(NC(=O)CSC1=NCCS1)c1ccccc1	18.6
CC(C)CCNC(=O)C1CCN(S(=O)(=O)c2ccc(-n3cnnn3)cc2)CC1	-37.6

Reference: PMC4336329 (PLoS ONE, 2015)
